# Where “and” joins values, the source holds several entries; their conditions need not be identical. Equal entries are not always repeated. Where a structure was tested more than once in an assay, its records may differ in their call. Calls of active or inactive are those of the source. Rule for the calls: active = hit-call score of the fitted dose curve at least 0.9, where 1 is the maximum; inactive = score below 0.9.
# Read-out: CD69, CD69 (gene 969)
# Test: BSK_SAg_CD69: BioMAP Diversity Plus: SAg Assay for CD69 Biomarker Activity (AID 2283089)
# Details: primary human HUVEC with PBMC; actives raise or lower the signal
# Protocol: BSK_SAg is a cell-based, multiplexed-readout assay that uses umbilical vein endothelium and peripheral blood mononuclear cells, a human vascular primary cell co-culture, with measurements taken at 24 hours after chemical dosing in a 96-well plate.BSK_SAg_CD69 is one of 10 assay component(s) measured or calculated from the BSK_SAg assay. It is designed to make measurements of enzyme-linked immunosorbent assay, a form of binding reporter, as detected with fluorescence intensity signals by Enzyme-linked immunosorbent assay technology.Data from the assay component BSK_SAg_CD69 was analyzed into 1 assay endpoint. This assay endpoint, BSK_SAg_CD69, was analyzed with bidirectional fitting relative to DMSO as the negative control and baseline of activity. Using a type of binding reporter, gain or loss-of-signal activity can be used to understand changes in the signaling as they relate to the gene CD69. Furthermore, this assay endpoint can be referred to as a primary readout, because this assay has produced multiple assay endpoints where this one serves a signaling function. To generalize the intended target to other relatable targets, this assay endpoint is annotated to the cytokine intended target family, where the subfamily is inflammatory factor.
# The levels of cell surface (or secreted, indicated by the prefix "s") biomarker endpoints were measured by ELISA. Overt cytotoxicity to cells in confluent adherent cultures (all systems other than the BT system) was assessed by measuring total protein levels using sulforhodamine B (SRB) staining in parallel cultures at the time of biomarker measurements, indicated as SRB endpoints. For proliferation assays for adherent cell types, individual cell types are cultured at sub-confluence and relative cell numbers quantified by SRB staining at time points optimized for each system (48 h: 3C and CASM3C systems; 72 h: BT and HDF3CGF systems; 96 h: SAg system). SRB was performed by staining cells with 0.1% SRB after fixation with 10% TCA and reading wells at 560 nm.Viability and proliferation of PBMC (T cells) was quantified by Alamar Blue reduction for the SAg and BT systems. For PBMC viability (referred to as PBMC Cytotoxicity within the assay endpoint names), cells were plated (75,000/well in a 96-well plate) and then chemical samples added for 1 h before addition of activators, SEB and TSST-1 (20 ng/mL final concentration each). Cells were incubated for 90 h. Then, Alamar Blue (20 uL/well) (Invitrogen, Cat DAL1100) was added for 6 h, and the plates were read with a fluorescence microplate reader at 546/580 nm (excitation/emission). For PBMC proliferation, cells were plated and activated as above but incubated for only 16 h prior to addition of Alamar Blue. Plates were read after 6 h.
Structure (SMILES),AC50,outcome
[Cd+2].[Cl-].[Cl-],32.4 µM (active) and 30.4 µM (active),
CC(C)(C)C(O)C(Oc1ccc(-c2ccccc2)cc1)n1cncn1 (centres undefined),,inactive
O=P1(NCCCl)OCCCN1CCCl (centres undefined),,inactive
N#CCCCCC#N,,inactive
C=CC(=O)OCC(CC)CCCC (centres undefined),,inactive
O=C1C=CC(=O)C=C1,20 µM (active) and 22.9 µM (active),
CC1(C)[C@H](C(=O)O[C@H](C#N)c2cccc(Oc3ccccc3)c2)[C@@H]1C=C(Br)Br,2.07 µM (active),inactive
Nc1ccc(-c2ccc(N)c(N)c2)cc1N,12.7 µM (active),
Cc1ccc(OP(=O)(Oc2ccc(C)cc2)Oc2ccc(C)cc2)cc1 (tested in a mixture with another compound),9.8 µM (active),
COc1ccc(CO)cc1,,inactive
CNC(=O)Oc1cc(C)c(SC)c(C)c1,,inactive
CCCOC(=O)c1ccccc1C(=O)OCCC,,inactive
Oc1ccc(C2(c3ccc(O)cc3)c3ccccc3-c3ccccc32)cc1,10.6 µM (active) and 9.45 µM (active),
CC(C)(c1cc(Cl)c(O)c(Cl)c1)c1cc(Cl)c(O)c(Cl)c1,26.3 µM (active),
O=C1C(Cl)=C(Cl)C(=O)C(Cl)=C1Cl,27.3 µM (active),
CC(C)COP(=O)(OCC(C)C)OCC(C)C,,inactive
CCC(C)c1cc([N+](=O)[O-])cc([N+](=O)[O-])c1OC(=O)C=C(C)C (centres undefined),8.09 µM (active),
C=CCN(CC=C)C(=O)C(Cl)Cl,,inactive
O=[N+]([O-])C=Cc1ccccc1,20 µM (active),

Structure (SMILES),AC50,outcome
Clc1ccc(-c2ccccc2)cc1,,inactive
COCC(=O)N(c1c(C)cccc1C)N1CCOC1=O,,inactive
Oc1cc(Cl)ccc1Cl,,inactive
O=S(=O)(c1ccccc1)c1ccccc1,,inactive
CCCC[N+](CCCC)(CCCC)CCCC,,inactive
CC(C)CCCCCCCOC(=O)c1ccccc1C(=O)OCCCCCCCC(C)C,,inactive
CC(C)(C)C(=O)CCl,8.75 µM (active),
O=[N+]([O-])c1ccc(Cl)cc1,,inactive
CC(=O)/C=C/c1ccccc1,,inactive
O=[N+]([O-])O,,inactive
c1ccc(Nc2ccc3ccccc3c2)cc1,,inactive
O=C(CCl)c1ccccc1,6.19 µM (active),
CCc1cc(C)cc(CC)c1-c1c(OC(=O)C(C)(C)C)n2n(c1=O)CCOCC2,,inactive
O=c1c2ccccc2c(=O)c2c1cc(Cl)c1[nH]c3c([nH]c12)c(Cl)cc1c(=O)c2ccccc2c(=O)c13,,inactive
CC(C)CCCCCCCOP(=O)(Oc1ccccc1)Oc1ccccc1,16.7 µM (active),
COC(C)(C)CCC[C@H](C)C/C=C/C(C)=C/C(=O)OC(C)C,18 µM (active),
O=C(O)CCCc1ccc(N(CCCl)CCCl)cc1,23.7 µM (active) and 20 µM (active),
CCCCCCCCCCCC#N,33.7 µM (active),
O=c1[nH]c(Cl)c(Cl)cc1Cl,,inactive
